Assay outcomes: PubChem, National Center for Advancing Translational Sciences (NCATS)
ATXN2 expr inh: Primary qHTS for Inhibitors of ATXN expression; AID 1745845, 2022; HEK-293 ATXN2-luciferase reporter, luminescence, 24 h; Potency, µM (highest dose often 57 µM), actives largely listed as inhibitors; 0.72% of 360,000 active; further: nearly all actives have a fitted effect of over 55% in size
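qHTS (up to 57 uM final) was run with 24 h compound exposure of reporter cells at 37 °C. Each well was multiplexed: SteadyGlo luminescence measured ATXN2-luciferase expression after a fluorogenic Gly-Phe-AFC viability readout (25 uM final).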
S2 tox: Viability Counterscreen for Primary qHTS for Inhibitors of ATXN expression | S2 cells (HEK-293 line with an ATXN2-luciferase reporter) viability, CellTiter-Fluor protease fluorescence, 24 h | 0.49% of 400,000 active | AID 651635, 2014 | Potency, µM (top dose mostly 56.7 µM), hits mostly cytotoxic; further: nearly all actives have a fitted effect of over 40% in size
TGFb inhibitor: qHTS for Inhibitors of TGF-b | AID 588855, 2011 | HepG2 CAGA-GFP TGF-b/SMAD3 reporter, GFP fluorescence, 18 h; TGF-beta stimulated, 500 pg/mL final | Potency, µM (titrated, usually from 46.1 µM), hits mostly inhibitors | 1.2% of 410,000 active; further: nearly all actives have a fitted effect of over 65% in size
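Read-out: total well GFP (ex488/em500-530) summed from mean per-cell fluorescence. Cells: HEPG2 CAGA-GFP, 1% FBS DMEM, 18 h at 37 degrees C with 500 pg/mL final TGF-beta. Unstimulated wells served as the full-inhibition control; stimulated DMSO wells = 0%.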
D3 antag: qHTS of D3 Dopamine Receptor Antagonist: qHTS. D(3) dopamine receptor (Homo sapiens), P35462. D3R cells, DiscoveRx beta-arrestin luminescence, antagonist mode; active compounds read low. max response, negative = inhibition, %. 2.5% of 360,000 active. AID 652054, 2013; in the data active means max response below about -50%; inconclusive means no clear call, values can overlap the other calls
Target sequence (P35462 whole entry, looked up): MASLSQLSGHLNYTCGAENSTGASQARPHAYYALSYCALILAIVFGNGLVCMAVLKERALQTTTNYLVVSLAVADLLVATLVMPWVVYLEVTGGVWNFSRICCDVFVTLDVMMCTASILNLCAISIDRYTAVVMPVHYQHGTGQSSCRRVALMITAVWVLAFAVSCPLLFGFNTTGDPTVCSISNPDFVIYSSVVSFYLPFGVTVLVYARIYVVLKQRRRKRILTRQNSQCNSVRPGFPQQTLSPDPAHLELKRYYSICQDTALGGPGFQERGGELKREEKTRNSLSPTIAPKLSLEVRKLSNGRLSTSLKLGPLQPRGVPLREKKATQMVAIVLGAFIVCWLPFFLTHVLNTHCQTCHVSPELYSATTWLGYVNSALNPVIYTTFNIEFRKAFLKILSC
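Cells expressing the human receptor were seeded at 1500 cells/well, incubated overnight at 37 degrees C in 5% CO2, then exposed to library compounds with dopamine controls for 90 minutes at 37 degrees C before luminescent detection.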
D3 ag: qHTS of D3 Dopamine Receptor Agonist: qHTS | D(3) dopamine receptor (Homo sapiens), P35462 | D3R DiscoveRx beta-arrestin cells, luminescence, 90 min | max activation, % | 0.58% of 410,000 active; in the data active means max activation above about 30%
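Agonist mode: compounds and dopamine controls were applied to plated cells for 90 min at 37 degrees C after an overnight attachment at 1500 cells/well. Luminescent read-out followed 30 - 60 minutes at room temperature with DiscoveRx detection reagent.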
HepG2 tox-1: qHTS for Inhibitors of TGF-b: Cytotox Counterscreen; HepG2 CAGA-GFP viability, ATP luminescence, 18 h; AID 588856, 2011; 0.76% of 410,000 active; Potency, µM (highest dose often 46.1 µM), usual class: cytotoxic
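HepG2 CAGA-GFP cells (1000/well, DMEM with 1% FBS) received compound, then TGF-beta at 500 pg/mL final, and were incubated 18 hours at 37 degrees C. Viability was read by CellTiter-Glo luminescence. Media-only wells were set as complete cell-killing and DMSO as no toxicity.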
TGFb CAGA inh: qHTS for Inhibitors of TGF-b: Confirmation of Cherry Picks. Potency, µM (highest dose often 46.1 µM), most hits filed as inhibitors. AID 720534, 2013. 63% of 1,600 active. shares compounds with TGFb inhibitor. HepG2 CAGA-GFP TGF-b reporter, GFP fluorescence, 18 h; cells stimulated with TGF-beta, 500 pg/mL; further: nearly all actives have a fitted effect of over 65% in size
HepG2 tox-2: qHTS for Inhibitors of TGF-b: Cytotox Counterscreen for Cherry Picks | 27% of 1,600 active | AID 720535, 2013 | HepG2 CAGA-GFP viability, ATP luminescence, 18 h; cells stimulated with TGF-beta, 500 pg/mL | Potency, µM (top dose mostly 46.1 µM), usual class: inhibitors | shares compounds with TGFb inhibitor; further: nearly all actives have a fitted effect of over 70% in size
TGFb CCL64 inh: qHTS for Inhibitors of TGF-b: CCL64 Cells Orthogonal Assay for Cherry Picks; shares compounds with TGFb inhibitor; CCL64 CAGA-GFP reporter, TGF-b stimulated, GFP fluorescence, 18 h; Potency, µM (highest dose often 46.1 µM), hits mostly inhibitors; 41% of 1,600 active; further: nearly all actives have a fitted effect of over 65% in size
TGFb COP inh: qHTS for Inhibitors of TGF-b: Hit Validation in HepG2 Cells using COP promoter; Potency, µM (doses to about 46.1 µM), usual class: inhibitors; AID 720537, 2013; 3% of 1,600 active; shares compounds with TGFb inhibitor; HepG2 COP-GFP TGF-b reporter, GFP fluorescence, 18 h; cells stimulated by added recombinant TGF-beta; further: nearly all actives have a fitted effect of over 70% in size
Each line names hits and unclear results; the compound was inactive in the other large screens (follow-up assays come after a bar, where shown). Sampled rows, rich in hits. Any-hit rate of the full collection: about 4.8%. Unless noted, the call rests on the fitted dose curve; in most records, active means well fitted curve in the direction sought with a large enough effect; inconclusive means small, poorly fitted or top-dose-only effect, or another doubt; inactive means no such curve, though single readings can be large; an effect the other way counts as inactive or inconclusive.

COc1ccccc1NC(=O)c1nc(S(=O)(=O)Cc2ccccc2)ncc1Cl	ATXN2 expr inh inconclusive, S2 tox inconclusive, TGFb inhibitor 4.5µM, D3 antag -89 | TGFb CAGA inh 2.9µM | HepG2 tox-2 5.8µM | TGFb CCL64 inh 2.1µM | TGFb COP inh 15µM
NC(=S)N/N=C/c1cccc(O)c1O	none
COc1ccccc1C(C)NCC(=O)NCC(=O)Nc1ccc(F)c(F)c1F (configuration not stated)	none
Cc1ccc(-c2csc(Cc3nc(-c4cc5ccccc5oc4=O)cs3)n2)cc1	TGFb inhibitor inconclusive | TGFb CAGA inh inconclusive | HepG2 tox-2 inactive | TGFb CCL64 inh inactive | TGFb COP inh inactive
CC(C)c1nn2c(=O)cc(COC(=O)c3ccc(NC(=O)COc4ccccc4)cc3)nc2s1	none (no result: ATXN2 expr inh, S2 tox, D3 antag)
C[C@]12c3[nH]c4cc(-c5ccco5)ccc4c3CCN1C(=O)[C@@H](CC(=O)NCC13CC4CC(CC(C4)C1)C3)C[C@@H]2C(=O)N1CCOCC1	ATXN2 expr inh inconclusive, S2 tox inconclusive, TGFb inhibitor 10µM | TGFb CAGA inh 9.2µM | HepG2 tox-2 inconclusive | TGFb CCL64 inh inconclusive | TGFb COP inh inactive
Cc1ccccc1NC(=O)Nc1ccc2nc(N3CCN(C)CC3)cc(C)c2c1	none (no result: D3 antag)
COc1ccc(CNc2cccc3[nH]c(C(F)(F)F)nc23)cc1OC	TGFb inhibitor 5.6µM (no result: ATXN2 expr inh, S2 tox) | TGFb CAGA inh inconclusive | HepG2 tox-2 inactive | TGFb CCL64 inh inactive | TGFb COP inh inactive
O=C(Nc1ccc2oc(-c3ccncc3)nc2c1)c1ccc([N+](=O)[O-])o1	S2 tox inconclusive, TGFb inhibitor 5.6µM | TGFb CAGA inh 6.5µM | HepG2 tox-2 inconclusive | TGFb CCL64 inh inconclusive | TGFb COP inh inactive
COCCOC(=O)c1[nH]c2c(c1C)C(=O)CC(c1ccccc1)C2 (configuration not stated)	S2 tox inconclusive, TGFb inhibitor 10µM | TGFb CAGA inh 7.31µM | HepG2 tox-2 inactive | TGFb CCL64 inh 6.51µM | TGFb COP inh inactive
Nc1ncnc2c1ncn2C1C=C(CO)C(O)C1O (configuration not stated)	ATXN2 expr inh inconclusive, S2 tox inconclusive, TGFb inhibitor 8.91µM, HepG2 tox-1 10µM | TGFb CAGA inh inconclusive | HepG2 tox-2 0.13µM | TGFb CCL64 inh inconclusive | TGFb COP inh inactive
COc1ccc(NC(=O)Nc2cccc3c2O[C@H](CN(C)C(=O)Nc2ccc(C(F)(F)F)cc2)[C@@H](C)CN([C@H](C)CO)C3=O)cc1	S2 tox inconclusive, TGFb inhibitor inconclusive
O=C(c1cccs1)N(Cc1cccnc1)c1nc2ccc(F)cc2s1	none (no result: ATXN2 expr inh, S2 tox, D3 antag)
